Results reported in PubChem BioAssay (NCI).
Compounds without any hit were thinned out: in the full panel of roughly 79,000, 15% have a hit. No stated cut-off is given here; in the data, active means growth inhibition above about 70%; inactive means the rest.

Experiments:
[1] = NCI Yeast Anticancer Drug Screen. Data for the rad50 strain (AID 155);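 further: 0% = growth of vehicle-only cultures of the same strain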; conditions: S. cerevisiae rad50 strain growth inhibition; at 50.0 µM; active compounds read high
How it was run: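 Inhibition values express reduced yeast growth in compound-treated cultures relative to vehicle-treated controls.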

[2] = NCI Yeast Anticancer Drug Screen. Data for the mec2-1 strain (AID 157); conditions: S. cerevisiae mec2-1 strain, at 50.0 µM, active compounds read high
How it was run: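 Test agents were screened against the mec2-1 yeast strain, with defined DNA repair or cell cycle alteration. Growth was scored as inhibition against vehicle-only controls.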

[3] = NCI Yeast Anticancer Drug Screen. Data for the sgs1 mgt1 strain (AID 161);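 further: 0% = growth of cultures given vehicle only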; conditions: S. cerevisiae sgs1 mgt1 strain, at 50.0 µM, active compounds read high
How it was run: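 Genetically altered yeast, compound exposure, growth inhibition relative to vehicle.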

[4] = NCI Yeast Anticancer Drug Screen. Data for the cln2 rad14 strain (AID 165);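 further: 0% = growth equal to vehicle treated cultures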; conditions: S. cerevisiae cln2 rad14 strain, at 50.0 µM, active compounds read high
How it was run: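 Growth of compound-exposed yeast (cln2 rad14 genotype) measured and expressed as inhibition relative to vehicle.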

[5] = NCI Yeast Anticancer Drug Screen. Data for the bub3 strain (AID 167); conditions: S. cerevisiae bub3 mutant strain, at 50.0 µM, active compounds read high
How it was run: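 Steps: expose the mutant yeast strain to compound; grow alongside vehicle-treated cultures; measure growth; express inhibition against the vehicle cultures.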

[6] = NCI Yeast Anticancer Drug Screen. Data for the mlh1 rad18 strain (AID 175); conditions: S. cerevisiae mlh1 rad18 strain growth inhibition; at 50.0 µM; active compounds read high
How it was run: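 In this whole-cell yeast screen, a strain with altered DNA damage repair is challenged with compound, and its growth is measured against matched vehicle-treated controls.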

Measured: growth inhibition

CC(C)(C)OC(=O)Cn1ncn(NC(=O)Cc2ccccc2)c1=S
inactive: [1] -27.6% | [2] -23.9% | [3] 1.05% | [4] -37.2% | [5] -33.5% | [6] -15.7%

COC(=O)c1cc(C)nc(Cl)c1C(=O)O
inactive: [1] 1.55% | [2] 4.95% | [3] -2.2% | [4] 0% | [5] -2.05% | [6] -5.9%

O=C(N/N=C/c1cccc(C(F)(F)F)c1)c1ccncc1
inactive: [1] 12.8% | [2] 6.7% | [3] 11.1% | [4] -15.7% | [5] 8.05% | [6] 5.85%

COC1=CC(=O)C(c2cc(O)c(OC)cc2O)=CC1=O
inactive: [1] -0.15% | [2] 4.45% | [3] -3.65% | [4] -8.65% | [5] 4.5% | [6] 5.2%

Cc1c(Cc2c(C)n(C)n(-c3ccccc3)c2=O)c(=O)n(-c2ccccc2)n1C
inactive: [1] 9.55% | [2] -1.7% | [3] -0.25% | [4] 13.4% | [5] 9.9% | [6] 9.5%

CSC(N)=Nc1c(C)cccc1C
inactive: [1] 3.55% | [2] 22.9% | [3] 5.35% | [4] -4.1% | [5] 2.9% | [6] -16.7%

CC(=O)Nc1ccc(/C=C2\N=C(c3ccccc3)OC2=O)cc1
inactive: [1] 15.9% | [2] -1.75% | [3] 11.8% | [4] -49% | [5] -10.9% | [6] 10.3%

OCC(O)COCCCCCCCCCCCCCC1C=CCC1 (stereo not given)
inactive: [1] -35.8% | [2] -43.5% | [3] -35% | [4] -4.3% | [5] -23.5% | [6] -30.7%

CCOS(=O)(=O)c1ccc(F)c([N+](=O)[O-])c1
inactive: [1] 7.3% | [2] 5.6% | [3] -1.9% | [4] -47% | [5] 2.65% | [6] -2.1%

CCC(=O)Nc1cccc([N+](=O)[O-])c1OC
inactive: [1] -5.35% | [2] 23.4% | [3] -7.45% | [4] -52.2% | [5] 9.15% | [6] -15.2%

COc1cc(OC)c(C(C)=O)c(O)c1OC
inactive: [1] 2.75% | [2] 1.05% | [3] 10.9% | [4] 10.6% | [5] 11.1% | [6] 15.2%

CCOC(=O)/C(=C\c1ccc[nH]1)C(=O)c1ccccc1
inactive: [1] 48% | [2] -5.9% | [3] 5% | [4] 27.6% | [5] 20.1% | [6] 9.05%

CN(C)CCCNc1ccnc2cc([N+](=O)[O-])ccc12
inactive: [1] 10.2% | [2] 3.3% | [3] 4.4% | [4] -4.1% | [5] -1.3% | [6] -17.1%

NC(=S)N/N=C/c1ccc(Cl)cc1Cl
inactive: [1] 65.7% | [2] 42.5% | [3] 35.9% | [4] 28.3% | [5] 45.2% | [6] 38.7%

O=c1[nH]c(=O)c2ncn(C3OC(CO)C(O)C3O)c2[nH]1.O=c1[nH]c(=O)c2ncn(C3OC(CO)C(O)C3O)c2[nH]1.[NH2-].[NH2-].[Pt+2] (stereo not given)
inactive: [1] 3.35% | [2] 33.5% | [3] 41.7% | [4] 3.55% | [5] -8.5% | [6] 40.4%

CN1CCN(C(=S)N(C(=O)c2ccc(Cl)cc2)C2CCCCC2)CC1
inactive: [1] -67% | [2] -53.4% | [3] -54.8% | [4] -26.4% | [5] -66.9% | [6] -65.7%

[O-]c1c[n+](CCCC[n+]2cc([O-])on2)no1
inactive: [1] -5.4% | [2] -32.8% | [3] -13.3% | [4] 3.55% | [5] -60.7% | [6] -1.95%

OC1COC2CC(Nc3ccccn3)OC12 (stereo not given)
inactive: [1] -36.8% | [2] -41.2% | [3] -15.8% | [4] 0% | [5] -10.2% | [6] -13.6%

COC(=O)CCC1CCC(CC2CCC(CCC(=O)OC)CC2)CC1 (stereo not given)
inactive: [1] -20.1% | [2] -6.95% | [3] -6.65% | [4] -26% | [5] -9.7% | [6] -4.25%

O=C(CN1C(=O)c2ccccc2C1=O)NC(Cc1ccccc1)C(=O)O (stereo not given)
inactive: [1] 7.85% | [2] -6.9% | [3] -16.9% | [4] -12.5% | [5] 10.1% | [6] -9.65%
